BAZ2B block – BAZ2B (human) inhibition; Potency, µM (highest dose often 114 µM), usual class: inhibitors; actives 4.4% (n = 360,000); Q9UIF8; AID 504333; AlphaScreen BAZ2B-H3K14Ac peptide displacement; note: nearly all actives have a fitted effect of over 60% in size
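Multi-concentration screen (max 110 uM) measuring displacement of acetylated histone H3 peptide from BAZ2B by AlphaScreen, using 50 nM protein, 50 nM peptide and 10 ug/mL streptavidin donor plus Ni-chelate acceptor beads.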
JMJD2A Tudor – blocks the human JMJD2A Tudor domain; O75164; AlphaScreen JMJD2A-Tudor / H3K4me3 peptide binding; Potency, µM (highest dose often 114 µM), most hits filed as inhibitors; actives 4.4% (n = 390,000); AID 504339; note: nearly all actives have a fitted effect of over 50% in size
G9a inh – inhibitors of human histone lysine methyltransferase G9a. Q96KQ7. actives 8.8% (n = 350,000). Potency, µM (highest dose often 102 µM), hits mostly inhibitors. G9a H3K9 monomethylation, AlphaScreen, 2 h; note: nearly all actives have a fitted effect of over 75% in size
Target sequence (Q96KQ7 913-1193 limits assumed): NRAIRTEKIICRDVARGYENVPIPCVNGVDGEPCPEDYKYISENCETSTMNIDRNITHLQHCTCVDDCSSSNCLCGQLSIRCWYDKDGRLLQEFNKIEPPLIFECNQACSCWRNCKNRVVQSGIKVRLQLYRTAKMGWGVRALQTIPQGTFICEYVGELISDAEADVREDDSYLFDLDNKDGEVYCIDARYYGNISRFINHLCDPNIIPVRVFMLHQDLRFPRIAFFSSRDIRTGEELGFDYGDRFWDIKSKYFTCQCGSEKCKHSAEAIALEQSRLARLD
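Using a bead-based AlphaScreen, monomethylated H3K9 product from 2 h room-temperature reactions (G9a 20 nM, peptide 500 nM, SAM 20 uM) was detected with 0.5 ug/mL rabbit anti-H3K9me1 antibody.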
HP1b binding inh – blocks HP1-beta chromodomain binding to methylated histone tails; Potency, µM (series often up to 114 µM), hits mostly inhibitors; actives 0.56% (n = 390,000); P83916; AlphaScreen HP1-beta / biotin-H3K9me3 peptide binding; AID 540317; note: nearly all actives have a fitted effect of over 70% in size
Target sequence (P83916 whole entry, looked up): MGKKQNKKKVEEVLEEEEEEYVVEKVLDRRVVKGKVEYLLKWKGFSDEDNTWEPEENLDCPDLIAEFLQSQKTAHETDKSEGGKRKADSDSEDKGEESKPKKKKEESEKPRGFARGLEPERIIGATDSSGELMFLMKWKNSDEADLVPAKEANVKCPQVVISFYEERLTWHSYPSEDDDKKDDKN
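Compound inhibition of the preformed complex between 50 nM HP1-beta and 50 nM biotinylated H3K9me3 peptide was read by AlphaScreen. Buffer was PBS pH 7.4 with 0.01% Tween-20. Incubations ran 30 min at room temperature, with 10 ug/mL donor/acceptor beads.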
CtBP-E1A inh – blocks the CtBP interaction with E1A. activity change, % (no concentration beside the values). AlphaScreen GST-E1A/His-CtBP binding, 1536-well; hits give low values. actives 0.49% (n = 340,000); in the data active = activity change below about -65%; inconclusive = mostly about -30% to -63%
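Steps: dispense buffer (Tris pH 8.0, NaCl 300 mM, TCEP 1 mM, BSA, Tween 20); add 5X protein mix (GST-E1A, His-CtBP, 125 nM each); pin 23 nL compound; 2 h at 37 °C, dark; add 5X beads (50 ug/mL); 1 h; read.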
Six1-Eya2 blk – inhibitors of human Six1/Eya2 interaction; AlphaScreen GST-Six1/His-Eya2 binding, biochemical; hits give low values; activity change, % (test concentration not listed); actives 0.56% (n = 360,000); Q15475+O00167; AID 651725; in the data active = activity change below about -65%; inconclusive = mostly about -30% to -63%
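AlphaScreen with GST-Six1 and His-Eya2 (5X mix: 250 nM and 500 nM), glutathione donor and nickel acceptor beads; buffer 50 mM Tris pH 8.0, 300 mM NaCl, 1 mM TCEP; 1 h at 37 C in the dark.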
Large screens that a line does not name were inactive; ! = repeats disagree. In the library only some 10% were active in any assay of this set; here they are far more common. Unless noted, calls come from the whole dose curve; as a rule, active = well fitted inhibition curve with a large enough effect; inconclusive = small, poorly fitted or top-dose-only effect; inactive = no such curve, though single readings can be large or run the other way.

O=C(CNC(=O)c1cccc2ccccc12)OC(C(=O)Nc1cc(C(F)(F)F)ccc1Cl)c1ccccc1 (stereo unspecified)	none (no result: BAZ2B block, G9a inh, HP1b binding inh, CtBP-E1A inh, Six1-Eya2 blk)
COc1ccc(CCn2c3c(c(=O)[nH]c2=S)CN(c2ccccc2)CN3)cc1OC	none (no result: BAZ2B block, G9a inh, CtBP-E1A inh, Six1-Eya2 blk)
CCOC(=O)c1oc2ccc(CNC(C)(C)C)c(Cl)c2c1C	BAZ2B block 50µM, JMJD2A Tudor 10µM, G9a inh 8.9µM
COc1cccc(CC(=O)N2CCC(n3nccc3NC(=O)C3CCOC3)CC2)c1 (stereo unspecified)	none
COc1ccc(S(=O)(=O)NNC(=O)Cc2csc(C)n2)cc1[N+](=O)[O-]	BAZ2B block 79µM, JMJD2A Tudor inconclusive, G9a inh inconclusive
CCOc1cc(N2CCOCC2)c(OCC)cc1NC(=O)c1ccc2ncsc2c1	none (no result: CtBP-E1A inh)
COc1cc2c(-c3ccccc3Cl)nc3c(c(C)nn3-c3ccccc3)c2cc1OC	none (no result: CtBP-E1A inh, Six1-Eya2 blk)
CC(=O)Nc1ccc(S(=O)(=O)N[C@@H](C)C(=O)OCC(=O)Nc2ccc3c(c2)OCCO3)cc1	none (no result: BAZ2B block, G9a inh)
CCOc1ccc(S(=O)(=O)n2nc(C)c(S(=O)(=O)N3CCOCC3)c2C)cc1	BAZ2B block inconclusive, G9a inh 50µM
Cc1ccccc1Nc1c(-c2ccc(Cl)cc2)nc2c(C)cccn12	none (no result: CtBP-E1A inh, Six1-Eya2 blk)
CCN(CC)C(=O)c1sc2c(c1C)c(=O)n(CCc1ccccc1)c(=O)n2Cc1cc(C)ccc1C	none (no result: CtBP-E1A inh, Six1-Eya2 blk)
CCSc1nnc(NC(=O)CN2C(=O)NC3(CCCC3)C2=O)s1	none (no result: CtBP-E1A inh)
Cc1cc(OCC(=O)Nc2cnn(CCCC(=O)O)c2)ccc1[N+](=O)[O-]	none
CCOC(=O)c1[nH]c2ccc(OC)cc2c1NC(=O)/C=C/c1ccc2c(c1)OCO2	none
O=C1CSCC(=O)N1c1ncc(C(F)(F)F)cc1Cl	G9a inh inconclusive
S=c1[nH]nc(-c2cc3c(s2)-c2ccccc2CC3)o1	G9a inh inconclusive
Cc1[nH]c2ccccc2c1/C=N/NC(=O)c1cccc(F)c1	none (no result: G9a inh)
CC1(C)NC(=O)N(CC(=O)OCC(=O)Nc2sccc2C#N)C1=O	BAZ2B block inconclusive, G9a inh inconclusive (no result: CtBP-E1A inh)
CCOc1ccc(C(C)(N)C(=O)O)cc1 (stereo unspecified)	JMJD2A Tudor 3.55µM, G9a inh inconclusive
Cc1nc2c3ccccc3nc(NNC(=O)CCC(=O)N3CCC(C)CC3)n2n1	G9a inh 79µM (no result: CtBP-E1A inh)
COC1=CC(=O)C(C2CC(=O)c3c(O)cc(O)cc3O2)=CC1=O (stereo unspecified)	JMJD2A Tudor 79µM, HP1b binding inh inconclusive (no result: BAZ2B block, G9a inh)
CCNC(=S)NCc1ccc2[nH]c(C)cc2c1	BAZ2B block inconclusive, JMJD2A Tudor inconclusive, G9a inh 50µM, CtBP-E1A inh inconclusive
CC(=O)/C(C[N+]1(C)CCCCC1)=N\O	BAZ2B block inconclusive, JMJD2A Tudor 35µM, G9a inh inconclusive
O=[N+]([O-])c1cc(Cl)cc(/C=N\Nc2ccccn2)c1O	BAZ2B block 4.5µM, JMJD2A Tudor 10µM, G9a inh inconclusive, HP1b binding inh 10µM, CtBP-E1A inh -87, Six1-Eya2 blk -95
Cc1ccc(-n2nc3c(c2NC(=O)c2ccc(Br)o2)CSC3)c(C)c1	G9a inh 40µM
CC(=O)Nc1nc(=O)c2ccccc2s1	G9a inh 22µM
O=C(O)c1ccccc1C(=O)NCC(O)c1ccccc1 (stereo unspecified)	G9a inh 7.9µM
COCCn1c(C)cc(C(=O)CSc2cc(C)c3ccc(OC)cc3n2)c1C	JMJD2A Tudor inconclusive, G9a inh 71µM, CtBP-E1A inh inconclusive
N#CC1=C(S)N(c2ccccc2)C(c2ccc(-c3cc(Cl)ccc3Cl)o2)NC1=O (stereo unspecified)	BAZ2B block 50µM, G9a inh inconclusive
COc1cc(C(=O)N2CCC(N3CCCCCC3)CC2)cc(OC)c1OC	JMJD2A Tudor 7.1µM, HP1b binding inh inconclusive (no result: BAZ2B block, G9a inh)
NC(=O)c1coc(-c2ccccc2)n1	none (no result: CtBP-E1A inh)
Cc1c(NC(=O)CS(=O)(=O)c2ccccc2)c(=O)n(-c2ccccc2)n1C	none
Cc1ccccc1CNC1CCCCC1	none
COc1ccc2c(c1)c1nc3ccccc3nc1n2CCn1c(=O)oc2ccccc21	none
N#C/C(=C\c1cn(CC(=O)N2CCCCC2)c2ccccc12)C(=O)NCc1ccc2c(c1)OCO2	none
CSc1nc2ccc(NC(=O)C3=NN(c4ccccc4)C(=O)CC3)cc2s1	JMJD2A Tudor inconclusive, G9a inh 44.7µM
Cn1c(SCC(=O)c2ccc3c(c2)Cc2ccccc2-3)nnc1-c1ccccc1	BAZ2B block inconclusive, G9a inh 35.5µM
Cc1ccc2nc(-c3ccccn3)c(Nc3ccccc3C)n2c1	BAZ2B block 20µM, JMJD2A Tudor 44.7µM!, G9a inh inconclusive, CtBP-E1A inh -90.8, Six1-Eya2 blk inconclusive
CCOc1cc(N2CCOCC2)c(OCC)cc1NC(=O)Cn1cnnn1	none (no result: BAZ2B block, G9a inh)
COc1ccc(-n2c(SC)nc3sc4c(c3c2=O)CCN(C)C4)cc1	G9a inh inconclusive
Cc1ccc2nc(SCC(=O)Nc3ccc(C(N)=O)cc3)[nH]c2c1	G9a inh 40µM, HP1b binding inh inconclusive
O=C(Nc1ccc(Cl)cc1F)C1CC(=O)N(Cc2ccco2)C1 (stereo unspecified)	G9a inh 56µM
COc1cc(CNc2ccc(N3CCCC3)cc2)cc(Cl)c1OC	BAZ2B block 35.5µM, JMJD2A Tudor 10µM, G9a inh 3.55µM, HP1b binding inh 14.1µM, CtBP-E1A inh inconclusive, Six1-Eya2 blk inconclusive
CC(=O)NC1=C(N(C)C2CCS(=O)(=O)C2)C(=O)c2ccccc2C1=O (stereo unspecified)	G9a inh 7.9µM
COC(=O)c1sc(S(=O)(=O)NCC(=O)O)c(C(=O)OC)c1C	BAZ2B block inconclusive, G9a inh 71µM
C=CCNc1nc(N)c([N+](=O)[O-])c(Nc2ccccc2OC)n1	none
COc1cccc(-c2cn3nc(C)c(C)nc3n2)c1	G9a inh 20µM
Cc1ccccc1Cn1c(CN2CCC(C(=O)NCCN(C)C)CC2)cc2ccccc21	BAZ2B block inconclusive, JMJD2A Tudor inconclusive, G9a inh inconclusive (no result: CtBP-E1A inh, Six1-Eya2 blk)
CCC(=O)Nc1nc(C)c(-c2csc(Nc3cccc(O)c3)n2)s1	BAZ2B block inconclusive, JMJD2A Tudor 40µM, G9a inh 40µM (no result: CtBP-E1A inh)
CCCCCCCc1n[nH]c(=S)n1Cc1ccccc1	JMJD2A Tudor inconclusive (no result: G9a inh)
CCOc1cc(N2CCOCC2)c(OCC)cc1NC(=O)c1cccc(N(C)C)c1	BAZ2B block 40µM, JMJD2A Tudor inconclusive, G9a inh 45µM, HP1b binding inh inconclusive

From PubChem BioAssay
